Results published in ChEMBL document CHEMBL4513216, “Probing the Open Global Health Chemical Diversity Library for Multistage-Active Starting Points for Next-Generation Antimalarials” (ACS Infect Dis, 2020).
Among all 68,000 compounds or so, about 2,700 (4%) showed an effect of 50% or more. The sample holds strong results, similar compounds and a random draw of the others, so the mix is not that of the screen.

tested on: Plasmodium berghei; assay: Screen against P. berghei liver stage (PbLuc), transformed with Luciferase, at 2uM; type: functional, HepG2; details: tested at 2 uM

Compound | INHIBITION
CC(C)(C)n1ncc2c(=O)[nH]c(N3CCN(CC(F)F)CC3)nc21 | 66.74%
CCC(=O)NCCc1cc(N2CCN(C(C)=O)CC2)nc(C2CC2)n1 | -28.81%
CS(=O)(=O)N1C[C@H]2CC[C@@H](C1)N(C(=O)CCc1n[nH]c3c1CCCC3)C2 | -4.58%
Cc1ccccc1C(=O)NC1CCN(c2cnn(C)c2)C1=O (centres undefined) | 52.08%
COc1cc(CNc2cc(N3CCCC3CO)ncn2)ccn1 (centres undefined) | 21.39%
CC(C)NC(=O)CC(C)NCc1ccc(F)cc1Cl (centres undefined) | 40.64%
FC(F)(F)c1n[nH]c2c1CN(Cc1cn3ccccc3n1)CC2 | -7.14%
CC(Cc1ccc2c(c1)OCO2)c1cn(CCN2CCCC2)nn1 (centres undefined) | 69.71%
O=C(c1ccc(Br)o1)N1CCN(Cc2ccc(F)cc2)CC1 | 10.22%
Nc1ncc(-c2ccc(Cl)cc2)c(C2CCCNC2)n1 (centres undefined) | 37.63%
CCOC(=O)[C@]12CCCN(Cc3nccs3)C[C@H]1CN(C(C)C)C2 | 34.47%
CNc1nc(C)cc(NC2CCCN(C3Cc4ccccc4C3)C2)n1 (centres undefined) | 58.03%
CC1CCCN(CCCNC(=O)Cc2csc(-c3ccoc3)n2)C1 (centres undefined) | 50.61%
Cc1cc(F)ccc1S(=O)(=O)N1CCN(C)Cc2ccccc21 | 26.62%
CCC(O)C1CCN(C(=O)Nc2nc(-c3ccccc3)ns2)CC1 (centres undefined) | 57.92%
O=C(NC1CCN(c2cc(-n3ccnc3)ncn2)CC1)c1ccncc1 | 29.19%
O=C(c1ccon1)N1CCN(c2ccncc2Cl)CC1 | 39.5%
Cc1ccc(Oc2ncccc2C(=O)N(C)CC2OCCO2)c(C)c1 | 23.53%
CS(=O)(=O)N1CCC2(CC1)CC(Oc1ccccn1)CO2 (centres undefined) | -0.23%
Cc1cnn(C2CCCN(C(=O)CCCNc3ncccn3)C2)c1 (centres undefined) | -34.45%
CN(Cc1cccc(F)c1)C(=O)CN1CCCC(Cn2cncn2)C1 (centres undefined) | 53.1%
CCN(CC)C(=O)c1ccc(COc2ccccc2C#N)o1 | 9.54%
COc1ccc(-c2ccc(C(=O)O)c(F)c2)c(F)c1 | 17.01%
OC1(CN2CCC(Oc3cccc(C(F)(F)F)c3)CC2)CCNC1 (centres undefined) | -16.56%
COCC(O)CN(C)C(=O)NCc1ccc(-c2ccn[nH]2)cc1 (centres undefined) | -0.21%
O=C(CC1CC1)NC[C@]12COC[C@H]1CN(c1ncccn1)C2 | 22.36%
COCCC1(CO)CCCN(Cc2ccncc2)C1 (centres undefined) | 10.53%
O=C(O)c1c(Cl)ncn1-c1ccccc1 | 19.33%
CCOc1cc(CN[C@@H]2COC[C@H]2Cc2cc(C)no2)ccc1O | 33.64%
